Data: PubChem BioAssay AID504500 (NMMLSC, 2011)
Measured potencies and affinities stand elsewhere. Activity calls are given as the source filed them.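 How the source made its calls: active means compounds whose curve fit is tight, with span above 25% and half-effect concentration below 10 µM; inactive means the rest.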

Each molecule was assayed against Beta-adrenergic receptor kinase 1 (Homo sapiens) (UniProt P25098) (assay: aptamer displacement from bead-bound GRK2 – biochemical, cherry pick 1, bead flow cytometry, dose response (AID 504500)). Settings: bead-bound biotinylated GRK2, FAM-aptamer displacement; series mostly up to 33 µM; inhibition of aptamer binding: at the top concentration.
Chain of Beta-adrenergic receptor kinase 1 (Homo sapiens) (P25098 whole entry, looked up): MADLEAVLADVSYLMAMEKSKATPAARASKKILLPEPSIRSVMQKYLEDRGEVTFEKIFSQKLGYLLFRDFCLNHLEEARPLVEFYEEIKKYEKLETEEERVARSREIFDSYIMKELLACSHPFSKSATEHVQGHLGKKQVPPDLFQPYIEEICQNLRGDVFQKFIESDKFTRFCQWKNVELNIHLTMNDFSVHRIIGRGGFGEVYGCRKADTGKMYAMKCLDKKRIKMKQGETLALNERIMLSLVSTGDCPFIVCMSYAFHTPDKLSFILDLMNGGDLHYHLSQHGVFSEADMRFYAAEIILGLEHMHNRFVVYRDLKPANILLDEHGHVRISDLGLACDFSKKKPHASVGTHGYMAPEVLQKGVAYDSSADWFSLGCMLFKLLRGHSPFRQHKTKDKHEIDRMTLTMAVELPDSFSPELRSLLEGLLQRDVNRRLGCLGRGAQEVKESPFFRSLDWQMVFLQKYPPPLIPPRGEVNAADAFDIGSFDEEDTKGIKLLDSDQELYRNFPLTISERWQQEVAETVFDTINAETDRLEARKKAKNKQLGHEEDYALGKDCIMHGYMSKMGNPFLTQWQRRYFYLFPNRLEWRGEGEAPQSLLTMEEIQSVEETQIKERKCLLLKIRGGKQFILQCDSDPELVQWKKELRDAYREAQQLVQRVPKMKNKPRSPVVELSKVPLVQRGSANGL
`CC[n+]1c(/C=C/N(C)c2ccccc2)sc2ccc(Cl)cc21` was tested, and the “inhibition of aptamer binding” value was 69.3% (inactive). With `O=C1NC(=O)N(c2ccc3c(c2)OCO3)C(=O)/C1=C\c1ccc(-c2ccccc2C(=O)O)o1` the “inhibition of aptamer binding” value was -4.21% (inactive). `Cc1nc2c(=O)n(C)c(=O)nc-2n(C)n1` was tested, and the “inhibition of aptamer binding” value was 2.89% (inactive). In the case of `Cn1ncnc2c(=O)n(C)c(=O)nc1-2`, the “inhibition of aptamer binding” value is reported as 6.02% (inactive).
